In all, about 5,500 compounds went through this assay and about 2,000 (36%) were called active. Roughly 18% stayed inconclusive and do not appear here. Cut-off read from the data, not from the text of the source: active = normalized growth mostly below about 0.91 (no sharp cut-off); inconclusive = no clear call, values can overlap the other calls; inactive = mostly above about 0.92. The list shows a part of the results.
Assay: chemical genetic growth profiling, strain panel (AID 1159580);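 note: tested at 20 µM; growth read once vehicle control cultures reached saturation at 30 °C; 1 = growth at the plate median or of vehicle wells; lower values mean less growth of the strain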
Conditions: growth OD

Measured: normalized growth

Cc1cc(C)nc(NS(=O)(=O)c2ccc(N)cc2)n1
inactive: S. cerevisiae deletion strains, locus YJR066W, strain TOR1, stronger effect = lower value 0.929 | S. cerevisiae deletion strains, locus YJR075W, strain HOC1, stronger effect = lower value 0.98 | S. cerevisiae deletion strains, locus YKL009W, strain mrt4, stronger effect = lower value 0.961 | S. cerevisiae deletion strains, locus YKL068W, stronger effect = lower value 0.982 | S. cerevisiae deletion strains, locus YKL085W, strain MDH1 (second series), stronger effect = lower value 0.971 | S. cerevisiae deletion strains, locus YKL085W, strain MDH1, stronger effect = lower value 0.971 | S. cerevisiae deletion strains, locus YKL160W, strain elf1, stronger effect = lower value 1 | S. cerevisiae deletion strains, locus YKL190W, strain CNB1, stronger effect = lower value 1 | S. cerevisiae deletion strains, locus YKR001C, strain vps1, stronger effect = lower value 0.98 | S. cerevisiae deletion strains, locus YKR026C, strain gcn3, stronger effect = lower value 0.985 | S. cerevisiae deletion strains, locus YKR091W, strain srl3, stronger effect = lower value 0.958 | S. cerevisiae deletion strains, locus YLL001W, strain dnm1, stronger effect = lower value 1.03 | S. cerevisiae deletion strains, locus YLL026W, stronger effect = lower value 0.993 | S. cerevisiae deletion strains, locus YLL041C, strain sdh2, stronger effect = lower value 0.975 | S. cerevisiae deletion strains, locus YLR027C, strain aat2, stronger effect = lower value 0.985 | S. cerevisiae deletion strains, locus YLR039C, strain RIC1, stronger effect = lower value 0.981 | S. cerevisiae deletion strains, locus YLR058C, strain SHM2, stronger effect = lower value 0.986 | S. cerevisiae deletion strains, locus YLR102C, strain apc9, stronger effect = lower value 0.984 | S. cerevisiae deletion strains, locus YLR113W, strain HOG1, stronger effect = lower value 0.975 | S. cerevisiae deletion strains, locus YLR221C, strain rsa3, stronger effect = lower value 0.958 | S. cerevisiae deletion strains, locus YLR258W, strain gsy2, stronger effect = lower value 0.977 | S. cerevisiae deletion strains, locus YLR262C, strain YPT6 (second series), stronger effect = lower value 0.972 | S. cerevisiae deletion strains, locus YLR262C, strain YPT6, stronger effect = lower value 0.986 | S. cerevisiae deletion strains, locus YLR268W, strain sec22, stronger effect = lower value 0.952 | S. cerevisiae deletion strains, locus YLR320W, strain mms22, stronger effect = lower value 0.957 | S. cerevisiae deletion strains, locus YLR330W, strain CHS5, stronger effect = lower value 0.988 | S. cerevisiae deletion strains, locus YLR342W, strain FKS1 (second series), stronger effect = lower value 0.999 | S. cerevisiae deletion strains, locus YLR342W, strain FKS1, stronger effect = lower value 0.996 | S. cerevisiae deletion strains, locus YLR357W, strain rsc2, stronger effect = lower value 0.975 | S. cerevisiae deletion strains, locus YLR370C, strain arc18, stronger effect = lower value 0.984 | S. cerevisiae deletion strains, locus YLR371W, strain rom2, stronger effect = lower value 0.961 | S. cerevisiae deletion strains, locus YLR384C, strain iki3, stronger effect = lower value 0.985 | S. cerevisiae deletion strains, locus YLR418C, strain cdc73, stronger effect = lower value 1.02 | S. cerevisiae deletion strains, locus YML016C, strain PPZ1, stronger effect = lower value 0.995 | S. cerevisiae deletion strains, locus YML032C, strain rad52, stronger effect = lower value 0.98 | S. cerevisiae deletion strains, locus YML120C, strain ndi1, stronger effect = lower value 0.976 | S. cerevisiae deletion strains, locus YML124C, strain tub3, stronger effect = lower value 0.981 | S. cerevisiae deletion strains, locus YMR058W, strain fet3, stronger effect = lower value 0.986 | S. cerevisiae deletion strains, locus YMR078C, strain ctf18, stronger effect = lower value 0.98 | S. cerevisiae deletion strains, locus YMR125W, strain sto1, stronger effect = lower value 0.947 | S. cerevisiae deletion strains, locus YMR129W, stronger effect = lower value 0.974 | S. cerevisiae deletion strains, locus YMR205C, strain PFK2, stronger effect = lower value 0.988 | S. cerevisiae deletion strains, locus YMR223W, strain ubp8, stronger effect = lower value 1.02 | S. cerevisiae deletion strains, locus YMR231W, strain pep5, stronger effect = lower value 1.02 | S. cerevisiae deletion strains, locus YMR307W, strain GAS1, stronger effect = lower value 1.02 | S. cerevisiae deletion strains, locus YNL067W, strain RPL9B, stronger effect = lower value 0.996 | S. cerevisiae deletion strains, locus YNL071W, strain lat1, stronger effect = lower value 0.973 | S. cerevisiae deletion strains, locus YNL128W, strain TEP1, stronger effect = lower value 0.97 | S. cerevisiae deletion strains, locus YNL183C, strain NPR1, stronger effect = lower value 0.967 | S. cerevisiae deletion strains, locus YNL209W, strain ssb2, stronger effect = lower value 0.975 | S. cerevisiae deletion strains, locus YNL233W, strain BNI4, stronger effect = lower value 0.997 | S. cerevisiae deletion strains, locus YNL248C, strain rpa49, stronger effect = lower value 0.909 | S. cerevisiae deletion strains, locus YNL250W, strain rad50, stronger effect = lower value 0.986 | S. cerevisiae deletion strains, locus YNL271C, strain bni1, stronger effect = lower value 0.993 | S. cerevisiae deletion strains, locus YNL298W, strain CLA4, stronger effect = lower value 0.963 | S. cerevisiae deletion strains, locus YNL307C, strain MCK1, stronger effect = lower value 0.978 | S. cerevisiae deletion strains, locus YNL322C, strain KRE1 (second series), stronger effect = lower value 0.971 | S. cerevisiae deletion strains, locus YNL322C, strain KRE1, stronger effect = lower value 0.997 | S. cerevisiae deletion strains, locus YNR049C, strain mso1, stronger effect = lower value 0.963 | S. cerevisiae deletion strains, locus YNR052C, strain pop2, stronger effect = lower value 0.97 | S. cerevisiae deletion strains, locus YOL006C, strain TOP1, stronger effect = lower value 1.07 | S. cerevisiae deletion strains, locus YOL012C, strain htz1 1.13 | S. cerevisiae deletion strains, locus YOL147C, strain pex11, stronger effect = lower value 0.991 | S. cerevisiae deletion strains, locus YOR001W, strain rrp6, stronger effect = lower value 1 | S. cerevisiae deletion strains, locus YOR061W, strain CKA2, stronger effect = lower value 1 | S. cerevisiae deletion strains, locus YOR069W, strain VPS5, stronger effect = lower value 0.988 | S. cerevisiae deletion strains, locus YOR070C, strain gyp1, stronger effect = lower value 0.98 | S. cerevisiae deletion strains, locus YOR080W, strain dia2, stronger effect = lower value 0.983 | S. cerevisiae deletion strains, locus YOR083W, strain WHI5, stronger effect = lower value 0.983 | S. cerevisiae deletion strains, locus YOR106W, strain vam3, stronger effect = lower value 1.02 | S. cerevisiae deletion strains, locus YOR136W, strain idh2, stronger effect = lower value 0.996 | S. cerevisiae deletion strains, locus YOR144C, strain elg1, stronger effect = lower value 0.991 | S. cerevisiae deletion strains, locus YOR184W, strain ser1, stronger effect = lower value 0.979 | S. cerevisiae deletion strains, locus YOR231W, strain MKK1, stronger effect = lower value 0.995 | S. cerevisiae deletion strains, locus YOR265W, strain rbl2, stronger effect = lower value 0.981 | S. cerevisiae deletion strains, locus YOR270C, strain vph1, stronger effect = lower value 0.97 | S. cerevisiae deletion strains, locus YOR290C, strain snf2, stronger effect = lower value 0.943 | S. cerevisiae deletion strains, locus YOR316C, strain cot1, stronger effect = lower value 0.971 | S. cerevisiae deletion strains, locus YPL051W, strain arl3, stronger effect = lower value 0.995 | S. cerevisiae deletion strains, locus YPL078C, strain atp4, stronger effect = lower value 0.99 | S. cerevisiae deletion strains, locus YPL106C, strain sse1, stronger effect = lower value 0.914 | S. cerevisiae deletion strains, locus YPL240C, strain hsp82, stronger effect = lower value 0.979 | S. cerevisiae deletion strains, locus YPL256C, strain CLN2, stronger effect = lower value 0.954 | S. cerevisiae deletion strains, locus YPR119W, strain clb2, stronger effect = lower value 0.978 | S. cerevisiae deletion strains, locus YPR141C, strain kar3, stronger effect = lower value 0.973 | S. cerevisiae deletion strains, locus YPR163C, strain tif3, stronger effect = lower value 0.981 | S. cerevisiae deletion strains, locus YPR167C, strain met16, stronger effect = lower value 0.971 | S. cerevisiae deletion strains, strain wtn01, stronger effect = lower value 0.981 | S. cerevisiae strains, strain wild type, stronger effect = lower value 0.995

Source: PubChem BioAssay AID1159580 (chemical genetic matrix, 2015)
